Results: PubChem BioAssay (NCI)
The panel holds about 83,000 compounds, 20% with a hit somewhere; the sample as a whole holds those more often.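 Method: cells in 96-well plates; compound added at one concentration; 48 h incubation; percent growth measured; values under 10 scored active.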 The source made the active and inactive calls.

Legend:
Experiment in all cases: NCI-60 one-dose screen, 48 h (100 = growth as untreated, 0 = no growth, -100 = all killed)
Settings in all cases: 10 µM unless noted
NCI-H23 lung = test system: NCI-H23 lung
NCI-H226 lung = test system: NCI-H226 lung
NCI-H322M lung = test system: NCI-H322M lung
HOP-62 NSCLC = test system: HOP-62 NSCLC
NCI-H460 lung = test system: NCI-H460 lung
HOP-92 NSCLC = test system: HOP-92 NSCLC
NCI-H522 lung = test system: NCI-H522 lung
A549/ATCC NSCLC = test system: A549/ATCC NSCLC
786-0 renal = test system: 786-0 renal
COLO 205 colon = test system: COLO 205 colon
DU-145 prostate = test system: DU-145 prostate
K-562 leukemia = test system: K-562 leukemia
MALME-3M melanoma = test system: MALME-3M melanoma
MDA-MB-231 breast = test system: MDA-MB-231 breast
RXF 393 renal = test system: RXF 393 renal
SF-268 CNS = test system: SF-268 CNS
SF-295 CNS = test system: SF-295 CNS
SF-539 CNS = test system: SF-539 CNS
UACC-257 melanoma = test system: UACC-257 melanoma
M14 melanoma = test system: M14 melanoma

Measured: growth

O=C(CSc1nc(-c2ccccc2)[nH]c1S(=O)(=O)c1ccccc1)NC1CC1
inactive: NCI-H23 lung 56.6% | NCI-H226 lung 85.8% | NCI-H322M lung 105% | HOP-62 NSCLC 21.2% | NCI-H460 lung 102% | HOP-92 NSCLC 89.6% | NCI-H522 lung 76.2% | A549/ATCC NSCLC 42.1% | 786-0 renal 94.5% | DU-145 prostate 112% | K-562 leukemia 87.4% | MALME-3M melanoma 103% | MDA-MB-231 breast 90.1% | SF-268 CNS 102% | SF-295 CNS 36.3% | SF-539 CNS 103% | UACC-257 melanoma 87.4% | M14 melanoma 96.4%
active: COLO 205 colon -30.9% | RXF 393 renal 4.36%

C#COc1cccc(Nc2ncnc3ncc(NC(=O)CCl)cc23)c1
inactive: NCI-H23 lung 32.9% [6.25 µM] | NCI-H226 lung 43.8% [6.25 µM] | NCI-H322M lung 59.4% [6.25 µM] | HOP-92 NSCLC 59.5% [6.25 µM] | A549/ATCC NSCLC 23% [6.25 µM] | K-562 leukemia 15.3% [6.25 µM] | MALME-3M melanoma 37.1% [6.25 µM] | SF-295 CNS 33.5% [6.25 µM] | UACC-257 melanoma 59.4% [6.25 µM] | M14 melanoma 35.8% [6.25 µM]
active: HOP-62 NSCLC -2.06% [6.25 µM] | NCI-H460 lung -5.59% [6.25 µM] | NCI-H522 lung -79.2% [6.25 µM] | 786-0 renal -69.6% [6.25 µM] | COLO 205 colon -46.9% [6.25 µM] | DU-145 prostate 8.37% [6.25 µM] | MDA-MB-231 breast -4.91% [6.25 µM] | RXF 393 renal -12.9% [6.25 µM] | SF-268 CNS -6.57% [6.25 µM] | SF-539 CNS 0.882% [6.25 µM]

CC(C)(C)n1cc(-c2ccnc(NCCNS(=O)(=O)c3cccc(F)c3)c2)c(-c2ccccc2)n1
active: HOP-92 NSCLC 3.59%
inactive: NCI-H23 lung 79.1% | NCI-H226 lung 90.1% | NCI-H322M lung 97.8% | HOP-62 NSCLC 101% | NCI-H460 lung 90.7% | NCI-H522 lung 79.8% | A549/ATCC NSCLC 79.9% | 786-0 renal 81.2% | COLO 205 colon 78.3% | DU-145 prostate 96.1% | K-562 leukemia 44.2% | MALME-3M melanoma 107% | MDA-MB-231 breast 87% | RXF 393 renal 96.8% | SF-268 CNS 97.7% | SF-295 CNS 76.8% | SF-539 CNS 88.1% | UACC-257 melanoma 98.9% | M14 melanoma 94.8%

CO[C@H]1/C=C(/C)CCC[C@H](C)[C@H](O)[C@@H](C)C(=O)C(C)(C)[C@@H](O)CC(=O)O[C@@H]1/C(C)=C/c1csc(C)n1
inactive: NCI-H23 lung 34.7% | NCI-H226 lung 50.3% | NCI-H322M lung 12.8% | HOP-62 NSCLC 29.4% | HOP-92 NSCLC 66.6% | A549/ATCC NSCLC 17.5% | 786-0 renal 57.1% | K-562 leukemia 13.9% | MALME-3M melanoma 45.2% | MDA-MB-231 breast 10.3% | SF-268 CNS 36.5% | UACC-257 melanoma 56.2%
active: NCI-H460 lung 6.16% | NCI-H522 lung -29.1% | COLO 205 colon -53% | DU-145 prostate -48.1% | RXF 393 renal -23.4% | SF-295 CNS -17.8% | SF-539 CNS 1.38% | M14 melanoma 3.27%

O=c1c2cc(-c3ccccc3)sc2nc2sc(-c3ccccc3)nn12
inactive: NCI-H23 lung 98.9% | NCI-H226 lung 104% | NCI-H322M lung 104% | HOP-62 NSCLC 102% | NCI-H460 lung 100% | HOP-92 NSCLC 84.3% | NCI-H522 lung 95.7% | A549/ATCC NSCLC 91.6% | 786-0 renal 93% | COLO 205 colon 109% | DU-145 prostate 103% | K-562 leukemia 93.8% | MALME-3M melanoma 94.1% | MDA-MB-231 breast 110% | RXF 393 renal 93.2% | SF-268 CNS 100% | SF-295 CNS 98.8% | SF-539 CNS 107% | UACC-257 melanoma 90.9% | M14 melanoma 97.9%

O=C1Nc2ccc(I)cc2C1=O
inactive: NCI-H23 lung 89.7% | NCI-H226 lung 92.8% | NCI-H322M lung 107% | HOP-62 NSCLC 84.4% | NCI-H460 lung 107% | HOP-92 NSCLC 104% | NCI-H522 lung 93.4% | A549/ATCC NSCLC 88.7% | 786-0 renal 109% | COLO 205 colon 88.9% | DU-145 prostate 106% | K-562 leukemia 107% | MALME-3M melanoma 110% | MDA-MB-231 breast 93.5% | RXF 393 renal 91.4% | SF-268 CNS 110% | SF-295 CNS 99.1% | SF-539 CNS 100% | M14 melanoma 95.9%
active: UACC-257 melanoma -28.4%

Cc1ccc(-c2nn(-c3ccccc3)cc2C=C2C(=O)ON=C2C(C)C)cc1
inactive: NCI-H23 lung 89.2% | NCI-H226 lung 95.3% | NCI-H322M lung 91.2% | HOP-62 NSCLC 88.6% | NCI-H460 lung 80% | HOP-92 NSCLC 86% | NCI-H522 lung 74% | A549/ATCC NSCLC 86.8% | 786-0 renal 78.7% | COLO 205 colon 114% | DU-145 prostate 88.1% | K-562 leukemia 34.2% | MALME-3M melanoma 85.2% | MDA-MB-231 breast 97.3% | RXF 393 renal 89.9% | SF-268 CNS 94.8% | SF-295 CNS 96.8% | SF-539 CNS 83.6% | UACC-257 melanoma 96.4% | M14 melanoma 65.8%
